Several values for one entry are separate records, joined by “and”; a condition that tells them apart may be missing. Identical values can stand only once. Activity calls are given as the source filed them.
Experiments:
[1] = A549 cell viability effects, profiling panel, calcein-AM fluorescence, 48 h, basal (AID 1162); conditions: higher = more signal
[2] = adipocyte viability effects, profiling panel, cell-based, 3T3-L1 adipocytes, calcein-AM fluorescence, 48 h, basal (AID 1163); conditions: 3T3-L1 adipocytes viability, higher = more signal
[3] = HepG2 cell viability effects, profiling panel, calcein-AM fluorescence, 48 h, basal (AID 1164); conditions: higher = more signal
[4] = MM1S cell viability effects, profiling panel, calcein-AM fluorescence, 48 h, basal (AID 1165); conditions: higher = more signal;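 note: viability of MM1S multiple myeloma cells under basal unstimulated conditions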
[5] = basal RPMI8226 viability, no added stimulus, profiling panel, cell-based, calcein-AM fluorescence, 48 h, PK04 Diversity Set (AID 1166); conditions: RPMI8226 myeloma viability, higher = more signal;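 note: cells grown under basal conditions without added stimulus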
[6] = basal HepG2 mitochondrial membrane potential changes, profiling panel, cell-based, JC-1 fluorescence, 24 h, 100 nL compound (AID 1167); conditions: higher = more signal
[7] = basal 3T3-L1 adipocyte mitochondrial potential changes, profiling panel, cell-based, JC-1 fluorescence, 3T3-L1 adipocytes, 24 h, 100 nL compound (AID 1168); conditions: JC-1 mitochondrial fluorescence, higher = more signal, called active from +8 up or from −8 down
[8] = basal RPMI8226 mitochondrial membrane potential changes, profiling panel, cell-based, JC-1 fluorescence, 24 h, 100 nL compound (AID 1169); conditions: RPMI8226 myeloma, JC-1 mitochondrial potential fluorescence, higher = more signal
[9] = basal MM1S mitochondrial membrane potential changes, profiling panel, cell-based, JC-1 fluorescence, 24 h, 100 nL compound (AID 1170); conditions: higher = more signal
[10] = A549 lung cancer cell viability effects, profiling panel, resazurin fluorescence, 24 h, PK04 Diversity Set (AID 1171); conditions: higher = more signal, called active from +8 up or from −8 down
Note: test concentration not given here.

| Structure (SMILES) | z-score [1] | z-score [2] | z-score [3] | z-score [4] | z-score [5] | z-score [6] | z-score [7] | z-score [8] | z-score [9] | z-score [10] |
| --- | --- | --- | --- | --- | --- | --- | --- | --- | --- | --- |
| Cc1ccc(S(=O)(=O)OC[C@@H]2CN3[C@@H](CC[C@@H](C)[C@@H]3c3ccc(Br)cc3)C(=O)O2)cc1 | -0.251 and 0.0448 | 0.0273 and 0.503 | 0.462 and 0.028 | -0.644 and 0.185 | -0.341 and -0.294 | -0.735 and 0.438 | -0.303 (inactive) and 0.303 (inactive) | -0.883 and -0.68 | 0.925 and 0.523 | -0.474 (inactive) and 0.371 (inactive) |
| C[N+](C)(C)CCCCNC(=O)[C@H]1C[C@H]2C(=O)N[C@@H](CCCC[N+](C)(C)C)C(=O)N2[C@H]1c1cccc(OCCO)c1 | -0.663 and -0.261 | -0.488 and -0.571 | -1.13 and -0.231 | -0.485 and -1.67 | 0.267 and 0.461 | -1.2 and -0.91 | -0.0125 (inactive) and 0.0612 (inactive) | -0.117 and 0.49 | -0.199 and -0.118 | -0.964 (inactive) and -0.711 (inactive) |
| COC(=O)C1=C(C)N(Cc2ccccc2)[C@]23O[C@](C(=O)OC)(C(=O)N2[C@@H]1c1ccccc1)[C@H]1C(=O)N(c2ccccc2)C(=O)[C@H]13 | 0.0342 and 1.13 | 0.513 and 1.12 | -0.254 and -0.339 | 0.149 and 0.0697 | -0.483 and 0.292 | 0.369 and 0.573 | 0.658 (inactive) and 0.885 (inactive) | -0.749 and -0.197 | 0.702 and 0.235 | 0.376 (inactive) and -0.0028 (inactive) |
| COC(=O)C1=C(C)N(Cc2ccccc2)[C@]23O[C@](C(=O)OC)(C(=O)N2[C@@H]1c1ccccc1)[C@@H](C(=O)OC)[C@H]3C(=O)OC | 1.59 and 1.67 | -0.0502 and -0.386 | 0.209 and 1.32 | 0.185 and 0.568 | 0.248 and 0.636 | 0.345 and 0.106 | 0.225 (inactive) and 1.49 (inactive) | -0.866 and 0.532 | -0.142 and -0.237 | 0.415 (inactive) and -0.804 (inactive) |
| CO[C@H]1COC(=O)CC=C[C@@H](C)COC(=O)[C@H](CCSC)NC(=O)CC=C[C@@H]1C | -0.875 and -0.577 | 0.584 and 0.153 | -0.442 and 0.338 | 0.0739 and -0.242 | -0.858 and 0.708 | 0.755 and 0.535 | -0.153 (inactive) and 0.157 (inactive) | -0.688 and 0.358 | 0.588 and 1.85 | -0.8 (inactive) and 0.705 (inactive) |
| C=CCN(C(=O)C1N(c2c(Cl)cccc2CO)C(=O)C2C(C(=O)O)C3C=CC21O3)c1ccc(OC)cc1 (stereo not given) | -0.211 and 1.87 | 1.02 and 0.581 | -0.915 and 1.6 | 0.972 and -0.224 | -0.998 and 0.529 | -0.877 and 0.862 | -0.955 (inactive) and 0.659 (inactive) | -0.106 and -0.544 | 0.644 and 0.576 | -0.475 (inactive) and 1.02 (inactive) |
| COC(=O)[C@@]1(Cc2ccc(F)cc2)[C@H]2c3cc(C(=O)N4CCCC4)n(Cc4c(CO)[nH]cc(C)c4=O)c3C[C@H]2CN1C(=O)c1ccccc1 | -1.51 and -0.994 | 0.284 and -0.41 | -0.272 and -0.426 | -1.2 and -0.26 | -1.34 and -0.473 | 1.07 and 0.498 | -0.217 (inactive) and -1.18 (inactive) | -0.409 and 0.893 | 0.1 and 0.277 | -0.133 (inactive) and 2.11 (inactive) |
| CC(C)[Si]1(C(C)C)OCc2cc(C3CC3)nc(CCc3ccccc3)c21 | -0.351 and -0.69 | 0.193 and -0.871 | 0.498 and 0.203 | -2.57 and -2.81 | -0.48 and -3.77 | -1.5 and -2.69 | -0.186 (inactive) and -0.575 (inactive) | -0.14 and -0.902 | 0.245 and -0.582 | 1.12 (inactive) and 1.39 (inactive) |
| COC(=O)C1=C(C)N(Cc2ccccc2)C2=C(C(C)=O)C[C@@](O)(C(=O)OC)C(=O)N2[C@@H]1c1ccccc1 | -0.112 and 0.965 | 0.501 and 0.0527 | -0.491 and 0.55 | 1.11 and 0.699 | -0.0117 and 1 | 0.931 and 0.372 | 0.227 (inactive) and -0.00623 (inactive) | 0.689 and -0.71 | -0.16 and -0.174 | 1.25 (inactive) and 1.03 (inactive) |
| CC(C)CON=C1C[C@@H](O)[C@@H](O)[C@@H]2[C@@H]3C(=O)N(c4cccc(Oc5ccccc5)c4)C(=O)[C@@H]3CC[C@H]12 | 0.259 | 0.425 | -0.641 | 0.957 | -0.0145 | 1.34 | 0.461 (inactive) | 0.288 | -0.309 | -0.0819 (inactive) |
| O=C1C[C@]2(c3ccc([N+](=O)[O-])cc3)C(=O)N(Cc3ccccc3)c3cc(CO)ccc3[C@H]2N1C1CCCCC1 | -0.8 and 0.627 | 0.43 and 1.53 | -1.3 and 0.0974 | -0.514 and -2.14 | -0.684 and -2.65 | -0.236 and 0.352 | -0.0101 (inactive) and -0.0655 (inactive) | -0.469 and -0.544 | -0.152 and -0.189 | 0.466 (inactive) and -0.352 (inactive) |
| CCOC(=O)CCN1C(=O)[C@H]2[C@H]3[C@H](O)[C@H](O)CC(=NNC(=O)OCC)[C@@H]3CC[C@H]2C1=O | 0.241 | -0.0796 | 0.076 | -0.847 | -0.314 | -0.566 | -0.541 (inactive) | 0.209 | -0.479 | -0.453 (inactive) |
| C=C[C@@H](OC)[C@H](O)c1ccc(O)c(F)c1 | 0.29 and -0.115 | -0.625 and 0.478 | -0.232 and 0.531 | 0.204 and 0.115 | 0.296 and 1.08 | -0.242 and 0.559 | 0.0698 (inactive) and -0.132 (inactive) | 0.498 and -0.363 | 0.724 and -0.819 | -0.0191 (inactive) and -0.71 (inactive) |
| C=CCN(Cc1ccccc1)C(=O)C1N(CCCCCCO)C(=O)C2C(C(=O)O)C3C=CC21O3 (stereo not given) | -0.217 and 0.516 | 0.231 and 0.375 | -0.642 and -0.438 | -0.184 and -0.0762 | 0.462 and 1.64 | -0.678 and -0.391 | 0.201 (inactive) and 0.867 (inactive) | -0.0429 and 0.0701 | -0.252 and -0.0839 | -0.0083 (inactive) and 0.239 (inactive) |

Source: PubChem BioAssay
